Assay results taken from PubChem BioAssay.
Active and inactive are the calls of the source.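 Rule for the calls: active = thallium flux through the channel raised or lowered by more than 3 SD from vehicle-only wells, actives on both sides; inactive = the rest.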

test system: R275C/beta1; assay: BK channel mutant inhibitors and activators – cell-based, U2OS BacMam, thallium flux, beta subunits, selectivity assay, profiling panel (AID 1259406); conditions: U2OS BacMam BK variants, at 30 µM;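 note: initial slope of Thallos dye fluorescence rise after thallium is added; log ratio against the mean of 0.3% DMSO vehicle wells on the same plate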

| SMILES | log fold change Tl+ flux |
| --- | --- |
| COC(=O)c1ccc(C=Cc2cccc(Cl)c2)s1 | -0.192 (active) |
| COc1ccc(C(=O)NNC(=O)c2c(OC)cc(C(F)(F)F)cc2C(F)(F)F)cc1 | 0.0608 (inactive) |
| Cn1c(SCCS(=O)(=O)c2ccc(OC(F)(F)F)cc2)nnc1C(F)(F)F | -0.0256 (inactive) |
| O=C(O)c1cccc(CSc2cccs2)c1 | 0.0346 (inactive) |
| Cc1onc(-c2c(Cl)cccc2Cl)c1C1=NCCO1 | -0.0507 (inactive) |
| CCOC(=O)c1cc(CC)sc1NC(=O)C(Cl)(Cl)Cl | -0.066 (inactive) |
| Cc1nn(-c2ccccc2)nc1C(=O)NNC(=O)CSCc1cccc2ccccc12 | 0.0429 (inactive) |
| Cc1oc(S(=O)(=O)N2CCOCC2)cc1C(=O)Nc1ccc(F)cc1 | 0.0125 (inactive) |
| Cc1ccc(S(=O)(=O)NC(=O)Nc2nc(-c3ccc(C)c(Cl)c3)c(C)s2)cc1 | 0.24 (active) |
| CCCn1c(=O)c(Br)cn(-c2ccccc2C)c1=O | 0.0334 (inactive) |
| CCOC(=O)Cn1c(-c2c(Cl)cccc2Cl)noc1=O | -0.00444 (inactive) |
| Cc1nn(C)c(NCc2cccs2)c1[N+](=O)[O-] | -0.0048 (inactive) |
| Nc1ccc(Cl)cc1-c1nc2ccccc2[nH]1 | -0.112 (active) |
| COC(=O)CC1(C(=O)OC)Oc2ccc(Br)cc2C(=O)N1c1cccc(Cl)c1Cl (stereo not given) | 0.102 (inactive) |
| Cc1c(C(=O)Nc2ccc(N3CCOCC3)c(Cl)c2)cnn1-c1ccc(F)cc1 | 0.0051 (inactive) |
| CC(=O)OCC(OC(C)=O)C(OC(C)=O)C(OC(C)=O)C(C#N)OC(C)=O (stereo not given) | -0.0156 (inactive) |
| C#CC1(NC(=O)c2ccc(-c3ccc(CC)cc3)cc2)CCCCC1 | -0.0162 (inactive) |
| Cc1cnc(N)c(C)n1 | -0.0766 (inactive) |
| CCOC(=O)c1ccc(N2CCOCC2)c(N=Cc2cc(Cl)cc(Cl)c2O)c1 | 0.163 (active) |
| O=C(CC(=O)NNC(=O)c1ccc(F)cc1)NNC(=O)c1ccc(F)cc1 | 0.0179 (inactive) |

| SMILES | log fold change Tl+ flux |
| --- | --- |
| Cc1ccccc1C=C1N=C(c2ccccc2)OC1=O | 0.036 (inactive) |
| O=C(CCn1nc(-c2ccc(F)cc2)ccc1=O)NCc1ccccc1 | 0.0385 (inactive) |
| N=c1c(C(N)=O)cc2c(=O)n3ccccc3nc2n1Cc1ccco1 | -0.0587 (inactive) |
| Cc1nn(-c2ccccc2)nc1CNC(=O)COc1ccccc1 | -0.0187 (inactive) |
| Cc1cc(C)n2nc(Sc3ncccc3[N+](=O)[O-])nc2n1 | -0.025 (inactive) |
| CCOC(=O)NN=C(C)C(C)=NNC(=O)OCC | -0.0653 (inactive) |
| CC(C)(C)NC(=O)NCCO | 0.0132 (inactive) |
| Cc1ccccc1S(=O)(=O)NCc1ccc(N2CCN(C)CC2)cc1 | 0.0272 (inactive) |
| CN(C1CCCCC1)S(=O)(=O)c1cccs1 | -0.00595 (inactive) |
| O=C(CN1c2ccccc2Sc2ccccc21)NN=Cc1ccco1 | 0.0301 (inactive) |
| CC(=O)Nc1ccc(OCC(=O)N2CCN(c3ncc(C(F)(F)F)cc3Cl)CC2)cc1 | 0.00256 (inactive) |
| Cc1ccc(S(=O)(=O)Oc2c(Cc3ccccc3)c(=O)n(C)c3ccccc23)cc1 | -0.0357 (inactive) |
| CCN1CCC(O)(C#Cc2ccccc2)CC1 | 0.0179 (inactive) |
| O=C(OCCSc1sccc1[N+](=O)[O-])c1ccc(Cl)cc1 | -0.0166 (inactive) |
| Oc1c(Cl)cc(Cl)cc1C=Nc1nccs1 | 0.112 (active) |
| Cc1cc(NC(=O)Nc2nc(-c3ccc(C)c(Cl)c3)c(C)s2)c(C(F)(F)F)o1 | -0.0274 (inactive) |
| COCCCNC(=O)C(C#N)=CN(C)C | -0.0584 (inactive) |
| O=C1c2cc(S(=O)(=O)O)ccc2CCC1S(=O)(=O)O (stereo not given) | 0.0433 (inactive) |
| CN(C)c1ccc(C=NNC(N)=S)c(Cl)c1 | -0.285 (active) |
| CC(C)=CC(C)=NNc1c([N+](=O)[O-])cc(C(F)(F)F)cc1[N+](=O)[O-] | -0.0463 (inactive) |
